Vaccinia Venus = vaccinia inhibition (Venus reporter) | Vaccinia virus Venus reporter expression, fluorescence | Potency, µM (series often up to 36.5 µM), usual class: inhibitors | 330,000 compounds, 0.46% hits; calls by dose curve; tested in A549 cells; further: nearly all actives have a fitted effect of over 30% in size
HCMV antiviral = inhibitors of human cytomegalovirus; HFF cells, HCMV-luciferase reporter, 72 h; hits give low values; activity change, negative = inhibition, % at 57.5 µM; 410,000 compounds, 4.5% hits; in the data active means activity change below about -60%; inconclusive means no clear call, values can overlap the other calls; inactive means above about -39%
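Compounds were evaluated in HFFs infected with an HCMV luciferase reporter virus (MOI 1 PFU/cell). Luciferase in lysates collected 72 h post infection served as the replication measure.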
VACV mCherry inh = vaccinia inhibition (mCherry reporter); AID 720579; 310,000 compounds, 0.63% hits; Potency, µM (top dose mostly 36.5 µM), usual class: inhibitors; Vaccinia virus mCherry reporter infection, fluorescence; calls by dose curve; tested in A549 cells; further: nearly all actives have a fitted effect of over 35% in size
HCV inhibitor = blocks hepatitis C virus. Huh7.5.1 HCVcc-Cre infection, luciferase reporter, 44 h. Potency, µM (titrated, usually from 41.8 µM), usual class: inhibitors. 340,000 compounds, 3.4% hits. AID 651820; active means well fitted inhibition curve with a large enough effect; inconclusive means small, poorly fitted or top-dose-only effect, or another doubt; inactive means no such curve, though single readings can be large or run the other way
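After 44 h co-culture of compound, cells and HCVcc-Cre (~0.5 moi), substrate is added for 15 min at room temperature and luciferase measured over 15 sec. Cells were seeded at 1,000/well and pre-cultured 4 h.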
FMDV antiviral = foot and mouth disease virus antiviral activity | FMDV antiviral cell-based qHTS | Potency, µM (highest dose often 57.9 µM), most hits filed as inhibitors | 410,000 compounds, 1.2% hits | AID 1159524; calls by dose curve; tested in HEK293T cells; further: read-out not given here; nearly all actives have a fitted effect of over 45% in size
Numbers stand for hits; ! = not confirmed by another sample. Shown are actives, neighbours in structure and some others; about 7.3% of the full set was active somewhere.

CCCNC(=O)c1ccccc1NC(=O)c1nsc2ccccc12 was read as Vaccinia Venus inactive, HCMV antiviral inactive, VACV mCherry inh inactive and FMDV antiviral inactive.
COc1cccc(C(=O)Nc2nnc(S(=O)(=O)N3CCCc4ccccc43)s2)c1 was read as Vaccinia Venus inactive, HCMV antiviral inactive, VACV mCherry inh inactive and FMDV antiviral inactive.
For Cc1csc(N=Cc2ccc([N+](=O)[O-])o2)n1 the results were Vaccinia Venus inactive, HCMV antiviral inactive, VACV mCherry inh inconclusive and FMDV antiviral inactive.
For Cc1cccc(C)c1NC(=O)Cn1c(=O)n(Cc2ccc(C(=O)NCc3ccco3)cc2)c(=O)c2sccc21 the results were Vaccinia Venus inactive, HCMV antiviral -66.1, VACV mCherry inh inactive and FMDV antiviral inactive.
Cn1c(=NC(=O)CCl)sc2ccccc21 was read as Vaccinia Venus inactive, HCMV antiviral -99, VACV mCherry inh inconclusive, HCV inhibitor 2µM and FMDV antiviral inconclusive.
`O=C(c1cccc(F)c1F)N1CCOc2ccc(CN3CCC(Oc4cccnc4)CC3)cc2C1` gave Vaccinia Venus inactive, VACV mCherry inh inactive and FMDV antiviral inactive.
`COCCn1cnc2c1c(=O)n(Cc1ccc(C#N)cc1)c(=O)n2Cc1ccccc1` gave Vaccinia Venus inactive, HCMV antiviral -61, VACV mCherry inh inactive, HCV inhibitor inactive and FMDV antiviral inactive.
`COc1ccc(C(=O)N2CCC[C@@]3(CCN(c4cccc(-c5ccccc5)c4)C3)C2)cc1` gave FMDV antiviral inactive.
For CCc1cccc(NC(=O)c2ccc(CNS(=O)(=O)c3ccc4c(c3)C(C)(C)C(=O)N4C)cc2)c1 the results were Vaccinia Venus inactive, HCMV antiviral inconclusive, VACV mCherry inh inactive and FMDV antiviral 22µM.
For Cc1ccc(C(=O)N2CCN(c3ccc(NC(=O)COc4ccccc4C)cc3)CC2)cc1 the results were Vaccinia Venus inconclusive, HCMV antiviral inconclusive, VACV mCherry inh inconclusive, HCV inhibitor 11.2µM and FMDV antiviral 14.1µM.
For CN(C)CC1CCCCC1OC(=O)c1ccc(Cl)cc1Cl (stereo unspecified) the results were HCMV antiviral -61.0, HCV inhibitor inconclusive and FMDV antiviral inactive.
Screening COc1ccc(Cl)cc1NC(=O)N1CCC(CN2CCc3ccccc3C2)CC1 returned Vaccinia Venus inactive, HCMV antiviral inactive, VACV mCherry inh inactive and FMDV antiviral inactive.
Screening NNc1ncnc2scc(-c3ccc(Cl)cc3)c12 returned Vaccinia Venus inactive, HCMV antiviral -99, VACV mCherry inh inconclusive, HCV inhibitor inconclusive and FMDV antiviral inconclusive.
`COc1cc(CNCc2ccccc2)cc(Cl)c1OC` gave Vaccinia Venus inactive, HCMV antiviral inactive, VACV mCherry inh inconclusive, HCV inhibitor inactive and FMDV antiviral inactive.
C/C(=N\NC(N)=S)c1ccc2c(c1)OCCO2 was read as Vaccinia Venus inconclusive, HCMV antiviral inactive, VACV mCherry inh inconclusive, HCV inhibitor inconclusive and FMDV antiviral inactive.
For COc1ccc(C(=O)O/N=C(\N)c2ccc(OC)c(OC)c2)cc1 the results were HCMV antiviral inactive, HCV inhibitor inactive and FMDV antiviral inactive.
For Cc1ccc(-c2nn(-c3ccccc3)cc2C(=O)Nc2cccc(S(=O)(=O)NC3=NCCC3)c2)cc1 the results were Vaccinia Venus inconclusive, HCMV antiviral inactive, VACV mCherry inh inactive and FMDV antiviral inactive.
`O=C(NC(=S)Nc1cccc([N+](=O)[O-])c1)C1CCCCC1` gave Vaccinia Venus inactive, HCMV antiviral inactive, VACV mCherry inh inactive, HCV inhibitor inactive and FMDV antiviral inactive.
`CCOC(=O)c1cnc2c(C(F)(F)F)cccc2c1N1CCOCC1` gave Vaccinia Venus inactive, HCMV antiviral inconclusive, HCV inhibitor inconclusive and FMDV antiviral 32µM.
COc1ccc(C(=O)O/N=C(\N)c2ccccc2Cl)cc1OC was read as Vaccinia Venus inactive, HCMV antiviral inactive, VACV mCherry inh inactive, HCV inhibitor 10µM and FMDV antiviral inactive.
Screening COC(=O)c1c(NC(=O)Cc2ccccc2)sc(C)c1C returned Vaccinia Venus inactive, HCMV antiviral inactive, HCV inhibitor inconclusive and FMDV antiviral inactive.
`CN1CCN(CC2(O)CCN(S(=O)(=O)c3ccc(Cl)cc3)CC2)CC1` gave Vaccinia Venus inactive, HCMV antiviral -68.7, VACV mCherry inh inactive, HCV inhibitor inactive and FMDV antiviral inactive.
For CNc1ccccc1C(=O)OC(C)C(=O)Nc1ccc(Cl)cn1 (stereo unspecified) the results were Vaccinia Venus 10µM, HCMV antiviral -98, VACV mCherry inh inconclusive, HCV inhibitor inconclusive and FMDV antiviral inactive.
Cc1ccc(C(=O)NC(=C(Cl)Cl)S(=O)(=O)c2ccc(C)cc2)cc1 was read as Vaccinia Venus inconclusive, HCMV antiviral -60, VACV mCherry inh inconclusive, HCV inhibitor inactive and FMDV antiviral 18µM.
For Nc1nc(NCc2ccccc2)nc(NCc2ccccc2)c1[N+](=O)[O-] the results were Vaccinia Venus inactive, HCMV antiviral inconclusive, VACV mCherry inh inactive, HCV inhibitor inactive and FMDV antiviral inactive.
COc1ccc(N2CCN(C(=O)CSc3nnc4n3C(C)(C)Cc3ccccc3-4)CC2)cc1 was read as HCMV antiviral -63.6, HCV inhibitor inconclusive and FMDV antiviral 20µM.
`CCN(CC(=O)NCc1ccc(Cl)cc1)C(=O)c1cnc(Cl)c(Cl)c1` gave Vaccinia Venus inactive, HCMV antiviral -62.6, VACV mCherry inh inactive, HCV inhibitor inactive and FMDV antiviral inactive.
`Cc1ccc2nc(/C(C#N)=C/c3ccc(O)c(O)c3)[nH]c2c1` gave Vaccinia Venus inactive, HCMV antiviral inactive, VACV mCherry inh 5.6µM, HCV inhibitor inconclusive and FMDV antiviral inactive.
`O=C(Nc1ccc2nc(-c3ccccc3)[nH]c2c1)c1cccs1` gave Vaccinia Venus inactive, HCMV antiviral -79, VACV mCherry inh inactive and HCV inhibitor inconclusive.
`CCOc1cc(N)c(Cl)cc1C(=O)NCC1CN(Cc2ccc(F)cc2)CCO1` (stereo unspecified) gave Vaccinia Venus inactive, HCMV antiviral -66!, VACV mCherry inh inactive, HCV inhibitor inconclusive and FMDV antiviral inactive.
For COc1cc(S(N)(=O)=O)c(OC)cc1N the results were Vaccinia Venus inactive, HCMV antiviral inactive, VACV mCherry inh inactive, HCV inhibitor inactive and FMDV antiviral inactive.
Screening Cc1c(C(=O)N(C)Cc2cccc(F)c2)oc2c(Cl)cccc12 returned Vaccinia Venus inactive, HCMV antiviral inactive, VACV mCherry inh inactive, HCV inhibitor inactive and FMDV antiviral 7.1µM.
Screening O=C(Nc1ccc2nc(-c3ccc4nc[nH]c4c3)[nH]c2c1)c1cccs1 returned HCMV antiviral inactive, HCV inhibitor inactive and FMDV antiviral inactive.
Screening CCn1c(C(=O)N2CCCC(C(=O)N3CCN(c4ccccc4)CC3)C2)cc2sccc21 (stereo unspecified) returned Vaccinia Venus inactive, HCMV antiviral inactive, VACV mCherry inh inactive and FMDV antiviral inactive.
